# Measurements published in publication PMC5540273 (PLoS ONE, 2017).
# Tested on: DAPK1
# 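Further: kd values determined as follow-up on hits from a single-replicate KINOMEscan panel screen.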
row,Structure (SMILES),Kd [nM]
1,COc1ccc(-c2nc3n(c2-c2ccncc2)CCC3)cc1 [SKF-104493],> 10000
2,Cl.Cl.c1ccc(-c2cc3ccncc3cc2OC2CCNCC2)cc1 [GSK1122999],300
3,CC(=O)Nc1n[nH]c2ncc(-c3ccccc3)cc12 [SB-548492],> 10000

# Tested on: DAPK3
row,Structure (SMILES),Kd [nM]
1,FC(F)(F)c1ccc(-c2cc(-c3c[nH]nc3-c3ccccn3)ccn2)cc1 [GW599550],> 10000
2,Cn1cc(-c2ccc3c(c2)CCN3C(=O)Cc2cccc(C(F)(F)F)c2)c2c(N)ncnc21 [GSK2606414],> 10000
3,O=C(c1ccc(-c2cc(-c3c[nH]nc3-c3ccccn3)ccn2)cc1)N1CCCC1 [GW792479],> 10000
4,Cl.Cl.c1ccc(-c2cc3ccncc3cc2OC2CCNCC2)cc1 [GSK1122999],170

# Tested on: DDR1
row,Structure (SMILES),Kd [nM]
1,O=C(Nc1ccccc1)Nc1ccc(Oc2ccc3nccn3n2)cc1,9.3
2,COc1ccc(-c2oc3ncnc(N)c3c2-c2ccc(OC)cc2)cc1 [SB-589132],650
3,Cn1cc(-c2ccc3c(c2)CCN3C(=O)Cc2cccc(C(F)(F)F)c2)c2c(N)ncnc21 [GSK2606414],280
4,FC(F)(F)c1ccc(-c2nn3ncccc3c2-c2ccnc(Nc3cccc(C(F)(F)F)c3)n2)cc1 [GW828205],> 10000
5,Fc1ccc(Nc2nccc(-c3c(-c4ccc(Cl)cc4)nn4ncccc34)n2)cc1F [GW829058],750

# Tested on: T1, DMPK2
# T1 construct: gene CDC42BPG
row,Structure (SMILES),Kd [nM]
1,CCCc1ccc(S(=O)(=O)NC2CCN(c3ccnc(Nc4ccc(OC)cc4)n3)C2)cc1 (stereo not drawn) [GSK1379737],> 10000
2,CNc1nccc(-c2c(-c3ccc(F)cc3)ncn2CCCN2CCOCC2)n1 [SB-222516],> 10000
3,Clc1cccc(-c2nc(Nc3ccncc3)c3ccccc3n2)c1 [GW873004],> 10000
